A selection: hits, their analogues and other compounds. The true share with any hit is near 3.8%.
HSF-1 act – increases HSF-1 driven luciferase reporter signal | AID 504408 | 1.7% of 300,000 active | activation, % at 9 µM | NIH3T3-HGL HSF-1 luciferase reporter, MG132, 8 h; 100% = twice DMSO control signal;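 active = mean replicate activation of at least 50% with a set share of replicates each reaching 50%; inconclusive = only one of those two conditions met; inactive = mean below 50% and too few replicates reaching it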;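 note: 0% = median of the neutral control wells and 100% = twice that signal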
MITF act – MITF TRPM1 promoter activation in melanoma cells | SK-MEL-5 TRPM1-promoter luciferase, 24 h; % of positive control, neutral wells = 0 | activation, % at 12.5 µM | 0.75% of 300,000 active | AID 588334;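 active = mean activation of at least 80% with every replicate also reaching 80%; inconclusive = mean reaches 80% but some replicate falls short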;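 note: 0% = neutral control wells and 100% = parthenolide positive control wells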
Wnt act – activators of Wnt/beta-catenin signaling | Wnt/beta-catenin reporter cell assay, activator, plate reader | activation, % at 9.35 µM | 1.2% of 300,000 active | AID 743398; in the data active = activation above about 30%, passing the limit was not always enough; inconclusive = no clear call, values can overlap the other calls;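 note: 0% = neutral control wells and 100% = positive control wells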
HSF1 inh – HSF1 inhibition | NIH3T3-HGL HSE-luciferase, MG132-induced, luminescence 8 h; stronger effect = lower value | activity change, negative = inhibition, % at 7.5 µM (by protocol) | 0.77% of 300,000 active | AID 2098;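 active = more than half of replicate wells show activity change below -50%, luminescence cut by over half; inconclusive = some wells, but at most half, below -50%; inactive = no replicate well below -50%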;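 note: luciferase reports HSF-1 transcriptional activity via heat shock element; 0% = median of DMSO wells and -100% = zero luminescence signal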
esBAF inh – blocks esBAF chromatin remodeling in mouse ES cells; 2% of 350,000 active; Bmi1-luciferase knock-in reporter, 24 h; 100% = twice the neutral-well signal; reporter increase, % at 12.5 µM; in the data active = activation above about 40%; inconclusive = no clear call, values can overlap the other calls;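 note: 0% = median of the plate's neutral control wells and 100% = double that signal; a rise in the Bmi1 reporter signal indicates esBAF inhibition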
* = called active by the depositor; ? = inconclusive; nt = not tested or not shown.

SMILES	HSF-1 act	MITF act	Wnt act	HSF1 inh	esBAF inh
CC(=O)N1[C@@H]2c3ccc(-c4ccccc4)c(=O)n3C[C@H]1[C@H](CO)[C@H]2C(=O)Nc1ccccc1	nt	nt	nt	nt	-2
O=C(/C=C/c1ccc(O)cc1)c1ccc(O)cc1O	?	28	25	55	70*
C[C@H](CO)N1C[C@H](C)[C@@H](CN(C)Cc2ccc(Oc3ccccc3)cc2)Oc2c(NC(=O)Nc3ccc(F)cc3)cccc2C1=O	nt	nt	nt	nt	-1
O=C(N/N=C/c1ccccc1OC(=O)c1ccc2c(c1)OCO2)c1cccc(F)c1	-8	6	nt	6	nt
Cc1cc(C)c2nc(N3CCN(C(=O)c4ccco4)CC3)sc2c1	16	91*	-21	15	54*
CO[C@@H]1CN(C)C(=O)c2cc(NS(=O)(=O)c3cn(C)cn3)ccc2OC[C@H](C)N(C)C[C@@H]1C	nt	nt	nt	nt	2
O=C(Nc1ccccc1)c1cc2ccc3ccccc3c2s1	?	42	66*	29	79*
Cc1ccc(C(=O)COC(=O)c2cccs2)cc1	13	57	52*	11	nt
C=CCn1cccc(C(=O)Nc2ccc(C)c(C)c2)c1=O	45	72	?	26	49*
CC1(C)CC(=O)C(N=Nc2ccc(F)cc2)=C(O)C1	17	9	44*	3	nt
CO[C@@H]1CN(C)C(=O)c2cc(NC(=O)C3CCCCC3)ccc2OC[C@@H](C)N(C)C[C@H]1C	nt	nt	nt	nt	-1
CC(=O)Nc1c(O)nc(SCC(=O)Nc2ccc(C(C)=O)cc2)[nH]c1=O	15	77	1	1	76*
COc1ccc(-c2ccc3c(c2)[C@@H]2[C@@H](CCN2C(=O)c2ccc4c(c2)OCO4)[C@H](CO)N3C)cc1	nt	nt	nt	nt	0
C[C@H]1CN([C@@H](C)CO)C(=O)c2cc(NC(=O)Cc3cn(C)c4ccccc34)ccc2O[C@H]1CN(C)Cc1ccc(C(=O)Nc2ccccc2N)cc1	nt	nt	nt	nt	-20
COc1cccc(OCc2cc(C(=O)NC(C)c3cnn(C)c3C)no2)c1 (stereo unspecified)	-1	45	9	17	44*
Cc1cc(C)n(CC(O)COc2ccc(Cl)cc2)n1 (stereo unspecified)	50*	nt	1	25	4
C[C@H]1CCCCO[C@H](CN(C)C(=O)C2CCCCC2)[C@@H](C)CN([C@@H](C)CO)C(=O)c2cc(NC(=O)Nc3ccc(F)cc3)ccc2O1	nt	nt	nt	nt	-1
O=C(/C=C/c1nc2ccccc2s1)N1CCCCCC1	75*	100*	10	32	32
Cc1ccc(-c2nc(C#N)c(NCCc3ccccn3)o2)cc1	42	67	nt	29	52*
COC1CCN(C(=O)c2cc(COc3cc(C)ccc3C)on2)CC1	nt	nt	14	nt	29
COc1ccc(C(=O)Nc2cccc3cccnc23)cc1OC	68*	53	7	57	23
O=C(Cn1c(=O)c(=O)n(Cc2ccccc2)c2ccc(Cl)cc21)Nc1cc(F)ccc1F	23	nt	nt	21	nt
CC(=O)N(C)C[C@@H]1Oc2cc(C#Cc3ccccc3)ccc2S(=O)(=O)N([C@H](C)CO)C[C@@H]1C	nt	nt	nt	nt	1
Cc1ccc(S(=O)(=O)Nc2cccc3c2O[C@H](CN(C)C(=O)NC(C)C)[C@@H](C)CN([C@H](C)CO)C3=O)cc1	nt	nt	nt	nt	-2
Cc1ccc(C(=O)Oc2oc(-c3ccco3)nc2C=Nc2ccc(Cl)cc2)cc1	86*	-1	nt	53	nt
SMILES	HSF-1 act	MITF act	Wnt act	HSF1 inh	esBAF inh
COc1cccc(C(=O)Nc2ccc3c(c2)OC[C@@H](C)N(CCc2ccccc2)C[C@H](C)[C@H](OC)CN(C)C3=O)c1	nt	nt	nt	nt	1
Fc1ccccc1CSc1nnc(-c2cnccn2)n1Cc1ccco1	67*	14	-2	49	nt
Cc1ccc([N+](=O)[O-])c(OCCCN2CCC(Cc3ccccc3)CC2)c1	-71	-2	-1	-60*	-8
COc1ccc(CCNC(=O)C2CCCN(S(=O)(=O)c3ccc(F)cc3)C2)cc1OC (stereo unspecified)	-67	-2	-3	-57*	6
CCOC(=O)c1sc(S(C)(=O)=O)c2c1CCc1conc1-2	3	nt	55*	-7	nt
O=C(Nc1cccc2ccccc12)c1ccccc1Cl	30	5	1	3	8
COc1ccc(Cn2nnnc2C(c2ccccc2Cl)N2CCC(C(N)=O)CC2)cc1 (stereo unspecified)	-64	-5	nt	-51*	nt
CCCC(=O)c1ccc(N2CCCCCC2)c(F)c1	7	nt	3	21	52*
Cn1c(NCc2cccnc2)nc2cc(-c3cccc(C(F)(F)F)c3)sc2c1=O	nt	nt	-2	nt	5
CC(=O)c1cccc(OCc2cc(C(=O)N3CCSCC3)no2)c1	31	69	?	10	nt
CN1C(=O)c2cc(NC(=O)c3ccc(F)cc3)ccc2OC[C@H]2O[C@@H](CC(=O)NCC3CC3)CC[C@H]21	nt	nt	nt	nt	2
CCN1C(=O)S/C(=C/c2ccc(Sc3nc4ccccc4[nH]3)o2)C1=O	58*	-6	-6	29	9
CCC(=O)N[C@H]1C=C[C@H](CC(=O)NCCN2CCCCC2)O[C@@H]1CO	nt	nt	nt	nt	-1
CCn1c(SCc2nc3ccccc3s2)nnc1-c1ccccc1	21	6	nt	22	46*
CCCN(CCC)C(=S)NC1CC2C=CC1C2 (stereo unspecified)	52*	nt	3	30	nt
O=C(CCC1CCCN(C(=O)c2ccc3cc[nH]c3c2)C1)NCc1ccc(F)c(F)c1 (stereo unspecified)	57*	15	5	24	16
Cc1noc(C)c1S(=O)(=O)Nc1ccc2c(c1)C(=O)N([C@H](C)CO)C[C@@H](C)[C@@H](CN(C)C(=O)c1ccncc1)OCCCC[C@@H](C)O2	nt	nt	nt	nt	3
O=C(CNC(=O)c1cccs1)Nc1ncccc1O	-4	3	0	0	-4
N#Cc1ccccc1OCC(=O)Nc1ccc2c(c1)OCCO2	nt	79	-1	nt	66*
COc1ccc(CC(=O)O/N=C(\N)c2ccccn2)cc1OC	42	4	5	8	6
CO[C@H]1CC[C@@H]2CCOc3ccc(C#N)cc3C(=O)N(C)C[C@@H](OC)[C@@H](C)C(=O)N(C)C[C@H]1O2	nt	nt	nt	nt	3
C[C@H]1CN([C@@H](C)CO)C(=O)c2cc(NS(C)(=O)=O)ccc2O[C@@H]1CN(C)S(C)(=O)=O	nt	nt	nt	nt	-4
NS(=O)(=O)c1ccc(NC(=O)COC(=O)C2(c3ccccc3F)CCCC2)cc1	-66	5	-2	-57*	0
O=C(COc1ccc2ccccc2c1)NNC(=O)c1ccccc1	-13	2	0	-2	-2
COc1ccc(CCN2C(=O)C3C4CC(C5C(C(=O)N/N=C\c6ccc(Cl)cc6)=NOC45)C3C2=O)cc1OC (stereo unspecified)	9	-6	nt	-6	nt
SMILES	HSF-1 act	MITF act	Wnt act	HSF1 inh	esBAF inh
Cc1cc(C(=O)CN2C(=O)C3CC=CCC3C2=O)c(C)n1-c1ccccc1 (stereo unspecified)	11	nt	48*	2	-11
CN1CCc2c(sc3c2C(=O)NC(c2ccccc2)N3)C1 (stereo unspecified)	-4	2	20	0	nt
CC(=O)Nc1ccc(NC(=O)c2ccc(NS(=O)(=O)c3cc(C(C)(C)C)cc(C)c3C)cc2)cc1	110*	3	0	65	nt
COc1cc(C)ccc1OCc1cc(C(=O)N2C[C@H]3CC[C@H]2C3)no1	3	25	10	3	13
CC(=Nc1ccc(O)cc1)c1sc2ccccc2c1O	34	75	nt	33	nt
Cc1ccc(S(=O)(=O)N(C)C[C@H]2Oc3ncc(C#CC4(O)CCCC4)cc3C(=O)N([C@H](C)CO)C[C@H]2C)cc1	nt	nt	nt	nt	-1
